This is an account of results in PubChem BioAssay.

The subject of assay [1] is Plasmodium falciparum Sir2 (PF13_0152, Sir2A). In words: pfSir2 binders on small-molecule microarrays, primary screen, biochemical, small-molecule microarray, 635 nm fluorescence (AID 1098).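 Also: score merges spot fluorescence intensity with its signal-to-noise ratio.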 To be noted: small-molecule microarray binding, fluorescence 635 nm; higher = more signal.
The nature of assay [2]: small-molecule microarray binders of probe aDKK1, primary screen, biochemical, biotinylated probe, 635/667 nm fluorescence (AID 1099).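 Also: score merges 667nm spot fluorescence with signal to noise across triplicate slides.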 To be noted: higher = more signal.
Assay [3] can be described thus: small-molecule microarray binders of probe aCHRDL2, primary screen, biochemical, biotinylated probe, 635/667 nm fluorescence (AID 1100). To be noted: higher = more signal.
A short description of assay [4]: splicing luciferase reporter signal modulators, primary screen, spliceosome inhibition project, cell-based, HEK293, splice +/- reporter (AID 1101).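 Also: HEK293 cells carrying a splicing-competent luciferase reporter gene; test concentration not given here.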 To be noted: luminescence, 24 h, higher = more signal, called active from +8 up or from −8 down. Background: In a reporter assay the amount or activity of a reporter protein is the signal.
In assay [5] the target is Fibroblast growth factor 10 (Homo sapiens) (UniProt O15520). In words: FGF10 binders on small-molecule microarrays, primary screen, biochemical, small-molecule microarray, 635 nm fluorescence (AID 1102). Particulars: FGF10 binding, fluorescence 635 nm, higher = more signal.
Sequence of Fibroblast growth factor 10 (Homo sapiens) (O15520 whole entry, looked up): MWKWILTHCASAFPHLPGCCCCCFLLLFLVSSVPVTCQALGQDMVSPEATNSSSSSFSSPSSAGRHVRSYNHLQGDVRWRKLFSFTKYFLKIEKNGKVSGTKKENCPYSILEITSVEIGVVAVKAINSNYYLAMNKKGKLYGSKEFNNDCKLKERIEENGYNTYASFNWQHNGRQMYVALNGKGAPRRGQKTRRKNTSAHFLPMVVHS
Assay [6] deals with glycogen synthase kinase-3 (GSK3A per assay name; protocol says GSK3B). Nature of the assay: GSK3 binders on small-molecule microarrays, primary screen, biochemical, small-molecule microarray, 635 nm fluorescence, GSK3A (AID 1103). Also: the record names both GSK3A and GSK3B. Particulars: small-molecule microarray binding, fluorescence 635 nm; higher = more signal.
Assay [7] addresses Epidermal growth factor receptor (Homo sapiens) (UniProt P00533). In words: EGFR binders on small-molecule microarrays, primary screen, biochemical, small-molecule microarray, 635 nm fluorescence (AID 1104).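 Also: score merges 667 nm emission intensity with spot signal to noise over triplicate slides.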 To be noted: EGFR binding, higher = more signal.
In assay [8] the target is Follistatin-related protein 3 (Homo sapiens) (UniProt O95633). In words: FSTL3 binders on small-molecule microarrays, primary screen, biochemical, small-molecule microarray, 635 nm fluorescence (AID 1105).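 Also: score merges emission near 667 nm and signal to noise per printed spot across three slides.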 Particulars: FSTL3 binding, higher = more signal.
Sequence of Follistatin-related protein 3 (Homo sapiens) (O95633 whole entry, looked up): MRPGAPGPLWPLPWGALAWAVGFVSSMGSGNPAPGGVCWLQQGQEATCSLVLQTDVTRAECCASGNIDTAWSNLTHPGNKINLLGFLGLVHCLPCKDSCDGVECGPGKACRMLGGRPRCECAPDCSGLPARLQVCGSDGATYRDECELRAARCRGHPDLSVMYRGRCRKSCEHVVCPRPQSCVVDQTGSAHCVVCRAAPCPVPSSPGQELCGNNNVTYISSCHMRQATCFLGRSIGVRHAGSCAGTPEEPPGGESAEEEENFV
Assay [9] concerns the target Dickkopf-related protein 1 (Homo sapiens) (UniProt O94907). Nature of the assay: DKK1 binders on small-molecule microarrays, primary screen, biochemical, small-molecule microarray, 635 nm fluorescence scan (AID 1106).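 Also: score merges emission near 667 nm with signal to noise over three replicate slides.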 Particulars: DKK1 binding, higher = more signal.
Assay [10] has as its system Inhibin beta A chain (activin A). Nature of the assay: INHBA (activin A) binders on microarrays, primary screen, biochemical, small-molecule microarray, 635 nm fluorescence scan (AID 1107).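 Also: mouse activin A protein probed at 4.33 µg/mL on printed slides; score merges bound-protein fluorescence near 667 nm with spot signal-to-noise.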 Particulars: small-molecule microarray binding, higher = more signal.
Assay [11] relates to Human papillomavirus type 1a protein E7 (residues 44-93). In words: HPV1a E7 fragment binders on microarrays, primary screen, biochemical, small-molecule microarray, residues 44-93, 635 nm fluorescence (AID 1108).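 Also: E7 fragment applied at 1 µg/mL in TBST for 1 h at 4 C; score combines spot fluorescence with its signal to noise ratio.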 To be noted: small-molecule microarray binding, fluorescence 635 nm; higher = more signal.
Assay [12] is described as follows: modulators of HCV replicon luciferase signal, primary screen, HCV replication inhibitor project, Huh7 cells, luciferase reporter (AID 1109).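 Also: huh7 hepatoma cells harbouring a luciferase neomycin HCV replicon reporter; luciferase luminescence as measure of HCV replicon replication; test concentration not given here.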 To be noted: 48 h, higher = more signal. On the technique in general: Replicon systems follow genome replication, usually without infectious particles.
Assay [13] deals with Left-right determination factor 2 (Homo sapiens) (UniProt O00292). In words: LEFTY2 binders on small-molecule microarrays, primary screen, biochemical, small-molecule microarray, 635 nm fluorescence scan (AID 1110). To be noted: LEFTY2 binding, higher = more signal.
Sequence of Left-right determination factor 2 (Homo sapiens) (O00292 whole entry, looked up): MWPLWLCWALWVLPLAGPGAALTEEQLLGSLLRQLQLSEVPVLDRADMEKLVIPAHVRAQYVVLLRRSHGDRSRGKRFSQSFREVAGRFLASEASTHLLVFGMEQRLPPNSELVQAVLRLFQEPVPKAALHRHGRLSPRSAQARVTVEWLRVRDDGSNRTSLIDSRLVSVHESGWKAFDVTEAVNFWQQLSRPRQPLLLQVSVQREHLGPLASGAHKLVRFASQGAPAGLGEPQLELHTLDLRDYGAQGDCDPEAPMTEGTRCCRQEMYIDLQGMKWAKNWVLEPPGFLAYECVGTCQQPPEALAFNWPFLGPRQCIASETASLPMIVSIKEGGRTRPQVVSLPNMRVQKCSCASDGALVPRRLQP
In assay [14] the target is Calmodulin-1 (Homo sapiens) (UniProt P0DP23). In words: CALM1 binders on microarrays, EGTA buffer, profiling panel, biochemical, small-molecule microarray, Cy5-labelled CALM1 (AID 1111).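 Also: labelled calmodulin applied in Tris saline Tween buffer holding calcium plus EGTA and DTT.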 Particulars: Cy5-CALM1 binding fluorescence, higher = more signal.
For assay [15] the target is unchanged. Nature of the assay: calcium-bound CALM1 binders on microarrays, profiling panel, artefact control for SMM control-protein annotation, biochemical, small-molecule microarray, Cy5-labelled CALM1, plus calcium (AID 1112).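 Also: score merges spot fluorescence with signal to noise from triplicate slides.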 To be noted: Cy5-CALM1 binding fluorescence, higher = more signal.
A short description of assay [16]: small-molecule microarray binders of probe aWnt5a, primary screen, biochemical, biotinylated probe, 635/667 nm fluorescence (AID 1113).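 Also: score merges 667 nm fluorescence intensity with signal-to-noise per printed feature.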 Particulars: higher = more signal.
The nature of assay [17]: small-molecule microarray binders of probe aShh, primary screen, biochemical, biotinylated probe, 635/667 nm fluorescence (AID 1114).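 Also: probe is biotin-labelled aShh protein from a stem cell growth factor screen; measures binding of labelled protein to compounds printed on the slide; score merges feature fluorescence at 667 nm with signal-to-noise.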 To be noted: higher = more signal.
Assay [18] is described as follows: small-molecule microarray binders of probe aNog, primary screen, biochemical, biotinylated probe, 635/667 nm fluorescence (AID 1115).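 Also: probe is biotinylated aNog protein used at 0.15 µg/mL for 1 h at 4 C; z-score combines 667 nm fluorescence of each spot with its signal to noise.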 Particulars: higher = more signal.
Assay [19] concerns the target Torsin-1A-interacting protein 1 (Homo sapiens) (UniProt Q5JTV8). Nature of the assay: LAP1 binders from COS7 cell lysate, primary screen, small-molecule microarray, 635/667 nm fluorescence (AID 1116). To be noted: COS7-hLAP1 lysate binding, 635 nm fluorescence, higher = more signal.
The target in assay [20] is Alpha-bungarotoxin (Bungarus multicinctus) (UniProt P60615). In words: alpha-bungarotoxin binders on microarray, profiling panel, artefact control for SMM control protein annotation, biochemical, small-molecule microarray, Alexa647 label, 635/667 nm fluorescence (AID 1117). To be noted: alpha-BTX-A647 binding fluorescence, higher = more signal.
Sequence of Alpha-bungarotoxin (Bungarus multicinctus) (P60615 whole entry, looked up): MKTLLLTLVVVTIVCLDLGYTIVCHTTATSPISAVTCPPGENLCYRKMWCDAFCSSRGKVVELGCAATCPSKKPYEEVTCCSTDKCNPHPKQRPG

Each structure is given as a SMILES string. Active and inactive are the calls of the source.

Sequence of Dickkopf-related protein 1 (Homo sapiens) (O94907 whole entry, looked up): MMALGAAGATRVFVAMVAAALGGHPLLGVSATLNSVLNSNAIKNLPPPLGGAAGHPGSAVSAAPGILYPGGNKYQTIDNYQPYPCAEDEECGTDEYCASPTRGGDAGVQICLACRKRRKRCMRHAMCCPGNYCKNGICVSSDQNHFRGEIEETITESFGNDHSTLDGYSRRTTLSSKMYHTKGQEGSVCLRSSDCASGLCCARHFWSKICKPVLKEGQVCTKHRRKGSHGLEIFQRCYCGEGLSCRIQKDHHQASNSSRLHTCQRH
Sequence of Epidermal growth factor receptor (Homo sapiens) (P00533 whole entry, looked up): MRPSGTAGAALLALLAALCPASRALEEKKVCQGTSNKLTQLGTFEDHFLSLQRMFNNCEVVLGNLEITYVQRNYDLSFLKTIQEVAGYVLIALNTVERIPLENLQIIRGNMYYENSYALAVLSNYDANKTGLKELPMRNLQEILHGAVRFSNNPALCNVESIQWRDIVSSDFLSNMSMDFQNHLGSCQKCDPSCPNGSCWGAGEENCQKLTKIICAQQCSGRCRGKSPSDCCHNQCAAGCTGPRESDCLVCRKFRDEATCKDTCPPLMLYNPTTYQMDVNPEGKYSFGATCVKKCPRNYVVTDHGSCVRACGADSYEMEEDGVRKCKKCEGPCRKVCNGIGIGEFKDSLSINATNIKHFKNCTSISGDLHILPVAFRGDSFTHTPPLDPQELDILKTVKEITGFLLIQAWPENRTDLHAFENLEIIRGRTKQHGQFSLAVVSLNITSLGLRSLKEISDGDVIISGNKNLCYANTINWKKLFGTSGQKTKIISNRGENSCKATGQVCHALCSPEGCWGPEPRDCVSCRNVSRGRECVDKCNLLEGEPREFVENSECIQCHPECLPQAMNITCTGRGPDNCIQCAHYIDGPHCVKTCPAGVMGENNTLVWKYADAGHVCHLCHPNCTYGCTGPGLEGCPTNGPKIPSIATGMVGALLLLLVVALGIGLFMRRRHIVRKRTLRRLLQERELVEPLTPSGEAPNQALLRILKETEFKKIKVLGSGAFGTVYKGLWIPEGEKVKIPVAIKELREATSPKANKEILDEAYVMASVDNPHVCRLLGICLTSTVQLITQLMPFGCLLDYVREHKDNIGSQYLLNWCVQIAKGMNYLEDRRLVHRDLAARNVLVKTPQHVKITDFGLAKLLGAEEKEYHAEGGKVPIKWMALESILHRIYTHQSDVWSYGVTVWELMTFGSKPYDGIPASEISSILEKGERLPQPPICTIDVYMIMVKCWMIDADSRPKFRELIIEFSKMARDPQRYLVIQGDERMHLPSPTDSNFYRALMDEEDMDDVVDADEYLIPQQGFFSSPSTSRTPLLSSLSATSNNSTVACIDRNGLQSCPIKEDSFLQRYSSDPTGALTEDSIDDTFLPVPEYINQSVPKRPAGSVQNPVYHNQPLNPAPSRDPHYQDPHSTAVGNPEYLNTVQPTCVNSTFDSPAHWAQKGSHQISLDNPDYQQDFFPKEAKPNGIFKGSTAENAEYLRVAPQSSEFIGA
Sequence of Torsin-1A-interacting protein 1 (Homo sapiens) (Q5JTV8 whole entry, looked up): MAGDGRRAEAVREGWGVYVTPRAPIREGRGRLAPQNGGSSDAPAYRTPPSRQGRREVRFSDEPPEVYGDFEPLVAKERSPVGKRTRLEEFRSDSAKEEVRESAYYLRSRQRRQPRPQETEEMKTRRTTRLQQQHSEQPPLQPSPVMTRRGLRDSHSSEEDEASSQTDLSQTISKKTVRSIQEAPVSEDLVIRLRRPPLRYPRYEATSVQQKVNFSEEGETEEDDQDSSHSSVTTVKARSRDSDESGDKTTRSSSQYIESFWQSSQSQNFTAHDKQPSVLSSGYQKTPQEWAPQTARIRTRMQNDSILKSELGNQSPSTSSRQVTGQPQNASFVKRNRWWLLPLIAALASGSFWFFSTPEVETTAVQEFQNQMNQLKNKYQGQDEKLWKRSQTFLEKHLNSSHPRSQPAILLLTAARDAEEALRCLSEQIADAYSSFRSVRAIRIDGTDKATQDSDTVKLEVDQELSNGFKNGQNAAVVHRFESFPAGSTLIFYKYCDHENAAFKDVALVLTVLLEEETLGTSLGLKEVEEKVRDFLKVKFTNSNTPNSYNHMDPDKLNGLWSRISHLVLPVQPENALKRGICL

Turning to `COc1ccc(C(O)C2C=CC3C(=O)N(c4ccccc4)C(=O)C3N2Nc2ccc([N+](=O)[O-])cc2)cc1OCc1ccccc1` (stereo not given), the composite z-score was 1.4 in [1]; 1.86 in [2]; 1.15 in assay [3]; 1.02 in assay [5]; 0.735 in [6]; 0.534 in [7]. For the same molecule, the composite z-score in assay [8] is 0.763; in assay [9] it was -0.0143; in assay [10], 1.07; in assay [11], 0.664; in assay [13] it was 0.0921; in assay [14], 0.804. Further, the composite z-score came to 0.584 in assay [15]; 1 in [16]; 0.504 in [17]; 2.27 in assay [18]; 0.979 in [19]; 1.27 in assay [20]. Also, the z-score is 0.465 (inactive) in assay [4] and 0.872 in assay [12].
Regarding `COC(=O)[C@@]1(Cc2ccc(OC)cc2)[C@H]2c3cc(C(=O)N(C)C)n(Cc4c(OC)[nH]cc(C)c4=O)c3C[C@H]2CN1C(=O)c1ccccc1`, the composite z-score in assay [1] is 1.04; in assay [2] it was 1.8; in [3], 0.628; in assay [5], 0.0004; in assay [6], -0.208; in [7], 0.197. For the same molecule, the composite z-score in assay [8] is 0.037; in assay [9] it was -0.41; in assay [10], 1.23; in assay [11], -0.117; in [13], 0.464; in assay [14] it was 0.352. For the same molecule, the composite z-score in [15] was -0.117; in assay [16] it was -0.16; in [17], -0.352; in assay [18] it was -0.248; in [19] it was 0.808; in assay [20] it was -0.0941. In addition, the results for the z-score in [4] and in assay [12] were -1.07 (inactive) and -1.1, respectively.
As for `CC(C)(C)OC(=O)CC[C@]1(C(=O)N2CCCCC2)N=C(c2ccc(OCCCO)cc2)O[C@H]1c1ccccc1N=[N+]=[N-]`, the composite z-score in assay [1] worked out at 0.668; in assay [2], 0.639; in [3], 0.869; in [5] it was 0.968; in assay [6] it was 0.736; in assay [7], 0.6. In addition, the composite z-score in [8] was 0.81; in assay [9] it was -0.135; in assay [10], 1.34; in [11], 1.43; in [13], 0.376; in [14], 2.25. For the same molecule, the composite z-score in assay [15] is 1.38; in [16], 0.152; in [17] it was -0.385; in assay [18], 0.207; in assay [19] it was 1.47; in assay [20] it was 0.823. The z-score in [4] is -1.37 (inactive); in [12], 0.6.
Take `[N-]=[N+]=NCc1ccccc1[C@H]1OC(c2ccc(OCCCO)cc2)=N[C@@]1(CCS(=O)(=O)c1ccccc1)C(=O)N1CCOCC1`: the composite z-score is 1.26 in [1]; 1.19 in [2]; 1.31 in assay [3]; 1.17 in [5]; 0.239 in [6]; 0.267 in [7]. Besides, the composite z-score was 1.13 in [8]; -0.0445 in [9]; 1 in assay [10]; 1.44 in assay [11]; 0.402 in assay [13]; 2.58 in assay [14]. For the same molecule, the composite z-score in assay [15] was determined as 0.786; in assay [16], 0.242; in assay [17], 0.356; in assay [18], 2.25; in assay [19], 3.34; in assay [20] it was 2.59. For the same molecule, the z-score is -0.0598 (inactive) in assay [4] and -1.27 in [12].
As to `CC(C)(C)N1CC=CC23O[C@@H]4/C=C\CCCOC(=O)C4[C@H]2C(=O)N(CCO)[C@@H]3C1=O` (stereo not given in full), the composite z-score in [1] was 1.59; in assay [2], -0.0986; in assay [3], -0.0141; in assay [5], -0.142; in [6], -0.764; in assay [7], -0.932. Also, the composite z-score in [8] was -1.28; in assay [9] it was -0.377; in assay [10] it was 0.0995; in assay [11], -0.365; in [13], -0.679; in assay [14], -0.0083. The composite z-score in assay [15] was 0.443; in assay [16] it was -0.18; in assay [17] it was 0.0121; in assay [18] it was -0.261; in assay [19] it was -0.231; in assay [20], -0.709. For the same molecule, the z-score was -0.639 (inactive) in [4] and -0.95 in assay [12].
Take `O=C1OCCC=C[C@H]2OC34C=CCN(Cc5ccccc5)C(=O)[C@H]3N(CCCCCCO)C(=O)[C@@H]4C12` (stereo not given in full): the composite z-score was 1.61 in assay [1]; -0.189 in assay [2]; 0.33 in [3]; -1.26 in assay [5]; -0.578 in [6]; -0.83 in assay [7]. Besides, the composite z-score in assay [8] is -0.435; in [9], -1.38; in assay [10], -0.597; in assay [11] it was 1.04; in [13], -1.06; in assay [14], -0.214. Also, the composite z-score in assay [15] is 0.232; in assay [16], -0.343; in [17] it was -0.233; in [18], -0.402; in assay [19], 0.366; in assay [20] it was -0.63. The results for the z-score in [4] and in assay [12] were -0.205 (inactive) and -0.422, respectively.
